We go through 26 compounds from PubChem BioAssay AID588405 (Sanford-Burnham Center for Chemical Genomics, 2011).

Usually inhibition stands for the drop in the measured response relative to a control, in per cent.

About 6,200 (1.7%) of roughly 360,000 compounds were called active. What follows is part of a selection rich in actives, with near analogues and random picks from the rest. A number with no mark means an inactive call.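 The calls were made as follows: active = inhibition of at least 50% at 20 µM; inactive = the rest.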

This assay can be described thus: inhibition of PEG-3 promoter activity – cell-based, HeLa, luciferase luminescence, primary screen (AID 588405). As to conditions: HeLa PEG-Prom luciferase reporter, overnight, at 20 µM, stronger effect = higher value. Background: A reporter such as luciferase makes a cellular process visible.
On to `CCN(CC)CCC(c1cc(OC)c(OC)c(OC)c1)c1c(OC)cc(OC)c2c(-c3ccccc3)cc(=O)oc12` (stereo unspecified), for which the inhibition is 27.4%.

As for `CCCS(=O)(=O)NC(=O)C1(C)CCCN(C(=O)c2ccnc(Cl)c2)C1` (stereo unspecified), the inhibition is -1.18%.

As to `CCc1nc2ccc(C(=O)N(C)Cc3ccco3)cn2c1N(C)C(=O)Cc1ccccc1`, the inhibition was 8.02%.

Consider `C=CCn1c(C)cc(C2=NNC(=NCC)SC2)c1C`, for which the inhibition was 106% (active).

With `CN(Cc1ccccc1F)c1cc2c(c3c1ccn3C)C1CCC2O1` (stereo unspecified), the inhibition is 33.1%.

Consider `Nc1nc2cc(Cl)ccc2n1N`, for which the inhibition is -1.93%.

Turning to `Cn1c(Nc2ccc(F)cc2)nc2cc(-c3ccsc3)sc2c1=O`, the inhibition is -53.6%.

Consider `COc1ccc(CN(C(=O)CSc2nnc(-c3ccc(OC)c(OC)c3)o2)c2ccc(F)cc2)cc1`, for which the inhibition is 30.6%.

Take `Cc1coc2c1c(C)cc1oc(=O)c(CC(=O)NCC(=O)N[C@H](C(=O)O)C(C)C)c(C)c12`: the inhibition was -3.37%.

As to `CCCCC[C@@H]1C=C(C(=O)OCC)[C@H](c2ccccc2)N1S(=O)(=O)c1ccc(C)cc1`, the inhibition was 12.8%.

In the case of `Nc1cccc(S(=O)(=O)Nc2ccc(SC(F)F)cc2)c1`, the inhibition was 8.83%.

Turning to `CC(C)(C)c1ccc(S(=O)(=O)NC(=O)C2(C)CCN2C(=O)CC2CC2)cc1` (stereo unspecified), the inhibition was -3.67%.

For the compound `N/C(=N/O)c1cccn1Cc1ccccc1[N+](=O)[O-]`, the inhibition was 3.69%.

Consider `C/C(=N\NC(=O)Cc1ccccc1[N+](=O)[O-])c1cccnc1`, for which the inhibition was 17.7%.

For the compound `O=C(/C=C/c1ccc(Cl)c([N+](=O)[O-])c1)c1cccnc1`, the inhibition is 105% (active).

As for `CN(c1ccc2nc3ccccc3c(=O)n2n1)C1CCCCC1`, the inhibition is 81.5% (active).

`CCCCC(=O)NC(c1ccc(OC)c(OC)c1)c1ccc2cccnc2c1O` (stereo unspecified): the inhibition was 60.4% (active).

Regarding `COc1ccc(NC(=O)c2sc(N3CCOCC3)nc2-c2ccccc2)c(OC)c1`, the inhibition is 20.4%.

In the case of `CCOc1ccc2nc(/N=C/c3nc(-c4ccccc4)oc3O)sc2c1`, the inhibition was -127%.

For the compound `O=C(NCCN1CCOCC1)c1ccc(/C=C2\Sc3ccccc3N(Cc3ccc(F)cc3)C2=O)cc1`, the inhibition is 66.6% (active).

Take `O=C(CC[C@H]1O[C@@H](n2ccc(=O)[nH]c2=O)[C@H](O)[C@@H]1O)N[C@H](Cc1ccccc1)C(=O)NCCCN1CCCC1=O`: the inhibition is -0.27%.

Turning to `O=C(CN1C(=O)NC2(CCOc3ccccc32)C1=O)NCc1ccc(F)cc1` (stereo unspecified), the inhibition is 20.2%.

Consider `COc1ccc(-c2cc(-c3ccc(N)cc3)nc(N)c2C#N)cc1OC`, for which the inhibition is 28.4%.

Take `Cc1ccc(C)c(OCCC(=O)Nc2cccc(S(=O)(=O)N3CCCC3)c2)c1`: the inhibition is 21.3%.

On to `O=C(Nc1ccc(S(=O)(=O)Nc2nccs2)cc1)c1cc(-c2ccncc2)nc2ccccc12`, for which the inhibition was 11.9%.

On to `CCCNC(=O)C1(C)CCN(Cc2ccc(Cl)c(Cl)c2)C1` (stereo unspecified), for which the inhibition was 1.28%.
